Test results published in ChEMBL document CHEMBL3988442, “University of Dundee, Small-Polar-MMV Screening Library” (2021).
For some of these results: Results with a measured potency or affinity are listed apart.

How the values were obtained:
Parameters in all cases: scale not given: direction of the effect not stated beside the values
[1] = biological target: Protein translocase subunit SecA (Escherichia coli (strain K12)) (UniProt P10408); test: Assay to Identify E. coli SecA ATPase Inhibitors; format: functional; settings: 30 µM
Chain of Protein translocase subunit SecA (Escherichia coli (strain K12)) (P10408 whole entry): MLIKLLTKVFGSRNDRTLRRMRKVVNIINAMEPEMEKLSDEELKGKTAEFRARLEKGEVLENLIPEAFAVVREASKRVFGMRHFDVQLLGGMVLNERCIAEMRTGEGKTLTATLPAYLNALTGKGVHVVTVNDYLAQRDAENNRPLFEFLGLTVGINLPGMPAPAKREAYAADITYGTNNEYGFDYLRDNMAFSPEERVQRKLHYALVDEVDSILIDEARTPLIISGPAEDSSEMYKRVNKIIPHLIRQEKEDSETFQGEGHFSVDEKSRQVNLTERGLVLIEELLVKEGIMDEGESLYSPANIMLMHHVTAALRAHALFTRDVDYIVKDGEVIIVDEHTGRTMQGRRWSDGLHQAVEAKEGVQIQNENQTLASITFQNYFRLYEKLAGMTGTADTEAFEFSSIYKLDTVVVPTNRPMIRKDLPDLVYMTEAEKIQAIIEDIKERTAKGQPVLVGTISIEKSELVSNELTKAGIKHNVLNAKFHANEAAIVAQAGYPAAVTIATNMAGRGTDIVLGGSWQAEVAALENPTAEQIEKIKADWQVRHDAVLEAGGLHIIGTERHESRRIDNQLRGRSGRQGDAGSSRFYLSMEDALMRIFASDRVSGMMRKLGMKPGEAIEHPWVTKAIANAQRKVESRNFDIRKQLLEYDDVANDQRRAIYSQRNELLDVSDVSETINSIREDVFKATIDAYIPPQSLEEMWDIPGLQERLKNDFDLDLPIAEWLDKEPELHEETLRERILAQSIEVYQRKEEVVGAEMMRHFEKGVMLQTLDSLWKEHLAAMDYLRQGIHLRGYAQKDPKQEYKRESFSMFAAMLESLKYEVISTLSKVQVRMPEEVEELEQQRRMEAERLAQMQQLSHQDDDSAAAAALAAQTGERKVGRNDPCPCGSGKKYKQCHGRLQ

[2] = biological target: T1, Ubiquitin-activating enzyme e1, putative (Leishmania donovani (strain BPK282A1)) (UniProt E9BSI1); test: Leishmania donovani Ubiquitin Activating Enzyme (LdE1); format: functional; settings: 30 µM
T1 sequence (whole entry): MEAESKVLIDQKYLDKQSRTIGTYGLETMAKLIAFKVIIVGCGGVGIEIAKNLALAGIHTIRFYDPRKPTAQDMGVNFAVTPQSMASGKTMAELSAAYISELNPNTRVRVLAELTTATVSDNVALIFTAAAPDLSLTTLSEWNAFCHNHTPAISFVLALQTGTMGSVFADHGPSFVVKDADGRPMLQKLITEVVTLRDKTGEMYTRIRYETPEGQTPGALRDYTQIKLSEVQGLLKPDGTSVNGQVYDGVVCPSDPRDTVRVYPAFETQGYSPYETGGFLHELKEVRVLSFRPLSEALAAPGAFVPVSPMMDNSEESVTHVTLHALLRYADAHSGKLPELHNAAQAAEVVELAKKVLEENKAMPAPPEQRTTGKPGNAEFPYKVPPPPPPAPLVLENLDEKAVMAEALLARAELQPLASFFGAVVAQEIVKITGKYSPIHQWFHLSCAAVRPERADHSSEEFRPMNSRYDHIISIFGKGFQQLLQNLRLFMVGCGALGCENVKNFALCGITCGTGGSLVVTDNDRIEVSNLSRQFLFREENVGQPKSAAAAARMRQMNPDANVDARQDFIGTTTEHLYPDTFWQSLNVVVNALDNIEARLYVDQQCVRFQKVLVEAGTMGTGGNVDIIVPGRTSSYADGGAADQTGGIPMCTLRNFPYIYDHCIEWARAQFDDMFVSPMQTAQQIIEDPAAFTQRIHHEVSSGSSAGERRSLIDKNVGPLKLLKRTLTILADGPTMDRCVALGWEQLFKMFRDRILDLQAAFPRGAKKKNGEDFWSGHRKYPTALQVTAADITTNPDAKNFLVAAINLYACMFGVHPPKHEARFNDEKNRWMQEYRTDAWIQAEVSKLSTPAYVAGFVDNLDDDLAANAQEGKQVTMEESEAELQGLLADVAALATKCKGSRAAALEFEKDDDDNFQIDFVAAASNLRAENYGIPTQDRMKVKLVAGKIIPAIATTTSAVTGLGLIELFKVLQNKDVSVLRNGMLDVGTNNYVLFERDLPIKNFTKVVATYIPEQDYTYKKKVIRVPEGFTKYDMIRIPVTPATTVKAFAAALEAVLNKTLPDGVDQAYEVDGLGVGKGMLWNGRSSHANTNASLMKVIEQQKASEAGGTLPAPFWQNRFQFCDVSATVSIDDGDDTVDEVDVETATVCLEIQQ

[3] = biological target: AMP-activated protein kinase, AMPK (Homo sapiens) (UniProt P54646+O43741+P54619+Q9UGJ0+Q9Y478+Q13131+Q9UGI9); test: AMP-dependent Kinase enzyme assay. An in vitro enzyme assay that detects ADP turnover that is directly proportional to AMPK activity. This uses naive AMPK that is activated during the assay with MK-8722; format: functional; settings: 30 µM
[4] = biological target: Sialic acid-binding Ig-like lectin 9 (Homo sapiens) (UniProt Q9Y336); test: Hs-Siglec9 ALPHAscreen SOP 20170721; settings: 10 µM
Chain of Sialic acid-binding Ig-like lectin 9 (Homo sapiens) (Q9Y336 whole entry): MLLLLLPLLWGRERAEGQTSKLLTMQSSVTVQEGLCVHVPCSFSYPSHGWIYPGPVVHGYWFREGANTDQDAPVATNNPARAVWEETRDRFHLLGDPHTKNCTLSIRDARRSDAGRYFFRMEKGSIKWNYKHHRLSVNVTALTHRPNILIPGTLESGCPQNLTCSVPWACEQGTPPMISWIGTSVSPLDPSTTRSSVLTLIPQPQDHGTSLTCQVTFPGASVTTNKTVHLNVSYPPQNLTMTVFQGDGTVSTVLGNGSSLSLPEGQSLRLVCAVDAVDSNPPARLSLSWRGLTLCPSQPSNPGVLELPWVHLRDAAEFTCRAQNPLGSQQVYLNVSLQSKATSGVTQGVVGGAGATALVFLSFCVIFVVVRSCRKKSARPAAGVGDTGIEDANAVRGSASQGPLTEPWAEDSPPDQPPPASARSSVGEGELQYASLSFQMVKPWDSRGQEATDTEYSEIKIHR

Trypanosoma cruzi = test: Trypanosoma cruzi phosphomannomutase and mannose-1-phosphate guanylyltransferase assay; format: functional; settings: 10 µM
[5] = biological target: T2, Arginase-2, mitochondrial (Homo sapiens) (UniProt P78540); test: in vitro enzyme assay to detect the production of urea directly proportional to the activity of Arginase II; format: functional; settings: 33.3 µM; note: in the data most compounds retested in dose-response had high values
T2 sequence (whole entry): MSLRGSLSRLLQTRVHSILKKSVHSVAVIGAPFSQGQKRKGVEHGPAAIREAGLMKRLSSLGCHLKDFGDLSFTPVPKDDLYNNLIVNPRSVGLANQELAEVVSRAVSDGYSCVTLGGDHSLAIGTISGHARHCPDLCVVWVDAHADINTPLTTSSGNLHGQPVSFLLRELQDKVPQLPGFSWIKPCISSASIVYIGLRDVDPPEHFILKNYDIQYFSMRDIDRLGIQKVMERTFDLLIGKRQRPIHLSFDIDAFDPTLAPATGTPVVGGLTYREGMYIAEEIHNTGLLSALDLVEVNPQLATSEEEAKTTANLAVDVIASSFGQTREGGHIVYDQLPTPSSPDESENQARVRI

[6] = biological target: T3, Proteasome subunit beta (Trypanosoma cruzi) (UniProt O96673); test: Trypanosoma cruzi proteasome chymotrypsin-like activity (TcProtChymo) assay.; note: in the data most compounds retested in dose-response had high values; format: functional; settings: 9.37 µM
T3 sequence (whole entry): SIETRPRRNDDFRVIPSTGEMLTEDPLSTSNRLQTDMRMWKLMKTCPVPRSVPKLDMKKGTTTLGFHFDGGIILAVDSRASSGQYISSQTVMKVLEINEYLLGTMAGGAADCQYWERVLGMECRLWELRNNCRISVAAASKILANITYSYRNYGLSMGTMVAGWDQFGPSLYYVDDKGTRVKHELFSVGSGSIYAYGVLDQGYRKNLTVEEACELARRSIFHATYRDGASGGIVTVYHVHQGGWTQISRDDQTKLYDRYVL

Homo sapiens = species on record: Homo sapiens; test: To identify inhibition of the IFN signalling (Jak-Stat) pathway via expression of an eGFP reporter gene under the control of an IFN-stimulated response element (ISRE) containing MxA promoter.; format: functional; settings: 30 µM
[7] = biological target: T4, Tyrosyl-tRNA synthetase, putative (Trypanosoma cruzi (strain CL Brener)) (UniProt Q4DSP6); test: Trypanosoma cruzi tyrosyl tRNA synthetase (TcYRS) _High Tyrosine SOP; format: functional; settings: 30 µM; note: in the data most compounds retested in dose-response had high values
T4 sequence (whole entry): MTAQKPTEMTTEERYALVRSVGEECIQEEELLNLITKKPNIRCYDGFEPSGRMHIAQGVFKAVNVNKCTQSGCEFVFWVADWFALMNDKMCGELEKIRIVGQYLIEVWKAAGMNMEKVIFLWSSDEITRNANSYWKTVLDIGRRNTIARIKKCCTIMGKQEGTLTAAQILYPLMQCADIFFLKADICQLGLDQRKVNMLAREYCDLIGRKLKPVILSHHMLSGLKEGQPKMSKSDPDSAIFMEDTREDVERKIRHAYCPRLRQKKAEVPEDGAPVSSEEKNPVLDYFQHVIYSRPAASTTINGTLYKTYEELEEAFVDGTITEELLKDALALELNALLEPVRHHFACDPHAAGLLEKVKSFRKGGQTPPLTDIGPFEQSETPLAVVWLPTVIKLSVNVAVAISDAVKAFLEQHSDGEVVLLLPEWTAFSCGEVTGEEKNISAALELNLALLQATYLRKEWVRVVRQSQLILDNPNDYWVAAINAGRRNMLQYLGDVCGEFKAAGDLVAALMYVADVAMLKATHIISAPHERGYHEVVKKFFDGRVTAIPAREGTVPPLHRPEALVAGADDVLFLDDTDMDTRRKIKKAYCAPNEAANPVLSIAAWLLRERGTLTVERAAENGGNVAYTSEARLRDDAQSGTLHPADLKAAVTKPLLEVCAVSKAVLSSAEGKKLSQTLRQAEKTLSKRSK

[8] = biological target: T4, Tyrosyl-tRNA synthetase, putative (Trypanosoma cruzi (strain CL Brener)); test: Trypanosoma cruzi tyrosyl tRNA synthetase (TcYRS) SOP; format: functional; settings: 30 µM
[9] = biological target: Chromo domain-containing protein 1 (Saccharomyces cerevisiae (strain ATCC 204508 / S288c) (Baker's yeast)) (UniProt P32657); test: ScCHD-1 Enzyme Inhibition Assay; format: functional; settings: 30 µM; note: in the data most compounds retested in dose-response had high values
Chain of Chromo domain-containing protein 1 (Saccharomyces cerevisiae (strain ATCC 204508 / S288c) (Baker's yeast)) (P32657 whole entry, the tested form may be a part): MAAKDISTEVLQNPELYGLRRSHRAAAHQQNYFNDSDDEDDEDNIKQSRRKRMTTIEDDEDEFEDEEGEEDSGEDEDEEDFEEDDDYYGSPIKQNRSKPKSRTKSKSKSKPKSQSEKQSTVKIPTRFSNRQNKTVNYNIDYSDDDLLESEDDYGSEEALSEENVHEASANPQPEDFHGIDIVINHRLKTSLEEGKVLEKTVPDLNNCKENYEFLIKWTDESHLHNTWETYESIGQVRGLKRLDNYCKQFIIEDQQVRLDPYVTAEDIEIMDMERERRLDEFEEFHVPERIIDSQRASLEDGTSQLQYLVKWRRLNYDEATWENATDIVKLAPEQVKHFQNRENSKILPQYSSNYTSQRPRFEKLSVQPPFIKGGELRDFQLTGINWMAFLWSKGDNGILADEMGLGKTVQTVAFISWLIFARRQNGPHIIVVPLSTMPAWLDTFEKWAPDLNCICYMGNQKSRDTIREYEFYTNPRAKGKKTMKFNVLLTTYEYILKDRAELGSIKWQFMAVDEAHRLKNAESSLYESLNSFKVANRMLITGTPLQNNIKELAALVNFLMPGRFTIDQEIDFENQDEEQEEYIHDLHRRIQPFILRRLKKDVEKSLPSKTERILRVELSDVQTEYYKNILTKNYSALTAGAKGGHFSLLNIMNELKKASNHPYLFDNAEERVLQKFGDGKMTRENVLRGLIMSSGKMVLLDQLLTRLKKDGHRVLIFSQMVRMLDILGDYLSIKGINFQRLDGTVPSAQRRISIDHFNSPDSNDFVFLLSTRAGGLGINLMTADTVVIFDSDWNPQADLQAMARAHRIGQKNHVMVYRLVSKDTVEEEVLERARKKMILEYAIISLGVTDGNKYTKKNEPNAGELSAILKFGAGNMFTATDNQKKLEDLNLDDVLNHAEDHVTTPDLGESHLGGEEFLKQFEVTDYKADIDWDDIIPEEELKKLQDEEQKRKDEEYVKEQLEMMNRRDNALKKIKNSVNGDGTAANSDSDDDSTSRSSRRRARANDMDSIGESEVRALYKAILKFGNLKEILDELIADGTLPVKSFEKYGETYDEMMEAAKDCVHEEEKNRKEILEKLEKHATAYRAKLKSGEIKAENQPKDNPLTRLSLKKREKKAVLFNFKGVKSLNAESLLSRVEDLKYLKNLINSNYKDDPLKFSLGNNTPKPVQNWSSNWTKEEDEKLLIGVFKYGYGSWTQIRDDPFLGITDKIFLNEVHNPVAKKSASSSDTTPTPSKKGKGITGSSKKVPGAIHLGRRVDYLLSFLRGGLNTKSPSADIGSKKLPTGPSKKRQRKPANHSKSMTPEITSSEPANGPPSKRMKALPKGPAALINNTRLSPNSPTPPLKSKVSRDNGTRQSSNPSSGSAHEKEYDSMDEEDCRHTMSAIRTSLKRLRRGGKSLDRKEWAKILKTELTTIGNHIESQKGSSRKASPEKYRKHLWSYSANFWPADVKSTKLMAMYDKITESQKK

O=C(c1cccc(NCCO)c1)N1CCOCC1
Percent Effect [1]: 0.755% | Percent Effect [2]: 13% | Percent Effect [3]: -9.18% | Percent Effect [4]: 2.34% | Percent Effect (Trypanosoma cruzi): -2.46% | Percent Effect [5]: -5.52% | Percent Effect [6]: 19.3% | Percent Effect (Homo sapiens): 28.8% | Percent Effect [7]: 2.15% | Percent Effect [8]: 11.1% | Percent Effect [9]: -2.11%

CCNC(=O)c1cnc(Cc2ccc(F)cc2)s1
Percent Effect [1]: -3.2% | Percent Effect [2]: -2.67% | Percent Effect [3]: 3.74% | Percent Effect [4]: 1.03% | Percent Effect (Trypanosoma cruzi): -1.27% | Percent Effect [5]: 4.17% | Percent Effect [6]: 8.72% | Percent Effect (Homo sapiens): 14.1% | Percent Effect [7]: 3.83% | Percent Effect [8]: 8.64% | Percent Effect [9]: -2.95%

Cc1ccc(NC2CCN(C(=O)Cn3nc(C)cc3C)CC2)nn1
Percent Effect [1]: -1.08% | Percent Effect [2]: 15.8% | Percent Effect [3]: -0.776% | Percent Effect [4]: 6.59% | Percent Effect (Trypanosoma cruzi): -0.376% | Percent Effect [5]: -0.766% | Percent Effect [6]: 17.9% | Percent Effect (Homo sapiens): 6.37% | Percent Effect [7]: 3.43% | Percent Effect [8]: 12.2% | Percent Effect [9]: -1.72%

COc1ccc(C2=CCN(C(=O)CN(C)CC(N)=O)CC2)cc1
Percent Effect [1]: -1.62% | Percent Effect [2]: 5.06% | Percent Effect [3]: 0.216% | Percent Effect [4]: -0.305% | Percent Effect (Trypanosoma cruzi): -19.4% | Percent Effect [5]: 6.46% | Percent Effect [6]: 9.42% | Percent Effect (Homo sapiens): 16.9% | Percent Effect [7]: 3.45% | Percent Effect [8]: 8.86% | Percent Effect [9]: -6.22%

Cc1ncsc1C(=O)NCc1cccs1
Percent Effect [1]: 0.275% | Percent Effect [2]: 16.2% | Percent Effect [3]: -1.61% | Percent Effect [4]: 5.83% | Percent Effect (Trypanosoma cruzi): 0.464% | Percent Effect [5]: 0.185% | Percent Effect [6]: 14% | Percent Effect (Homo sapiens): 21.8% | Percent Effect [7]: 6.93% | Percent Effect [8]: 23.2% | Percent Effect [9]: -4.46%

Cc1nnc(C(C)NCC2(c3c(F)cccc3F)CCCC2)o1 (stereo unspecified)
Percent Effect [1]: -2.54% | Percent Effect [2]: -2.7% | Percent Effect [3]: -3.85% | Percent Effect [4]: 0.273% | Percent Effect (Trypanosoma cruzi): -0.965% | Percent Effect [5]: 1.91% | Percent Effect [6]: 7.93% | Percent Effect (Homo sapiens): 14.7% | Percent Effect [7]: 0.529% | Percent Effect [8]: 9.76% | Percent Effect [9]: -3.86%

CC1=N[C@@]2(CC[C@@H]3CN(S(=O)(=O)N(C)C)C[C@@H]32)C(=O)N1CC(C)C
Percent Effect [1]: 1.29% | Percent Effect [2]: 8.11% | Percent Effect [3]: 2.53% | Percent Effect [4]: -13.6% | Percent Effect (Trypanosoma cruzi): -6.75% | Percent Effect [5]: 4.78% | Percent Effect [6]: 13.3% | Percent Effect (Homo sapiens): 6.52% | Percent Effect [7]: 5.41% | Percent Effect [8]: 10.3% | Percent Effect [9]: -5.11%

Cc1nc(C(C)(C)NC(=O)Nc2cccc(C#N)c2)no1
Percent Effect [1]: -4.07% | Percent Effect [2]: 5.48% | Percent Effect [3]: 3.16% | Percent Effect [4]: 8.84% | Percent Effect (Trypanosoma cruzi): 8.81% | Percent Effect [5]: -0.455% | Percent Effect [6]: 15.1% | Percent Effect (Homo sapiens): 3.14% | Percent Effect [7]: 5.38% | Percent Effect [8]: 15% | Percent Effect [9]: -4.58%

C1CCCN(c2nc(C3CC3)ns2)CC1
Percent Effect [1]: -7.97% | Percent Effect [2]: -5.48% | Percent Effect [3]: -19.9% | Percent Effect [4]: 6.34% | Percent Effect (Trypanosoma cruzi): -4.31% | Percent Effect [5]: -2.27% | Percent Effect [6]: 12.2% | Percent Effect (Homo sapiens): 30.1% | Percent Effect [7]: -4.3% | Percent Effect [8]: -10% | Percent Effect [9]: -3.08%

CCn1cc(CN2CCCN(C(=O)C3=NN(C)C(=O)CC3)CC2)cn1
Percent Effect [1]: 0.989% | Percent Effect [2]: 18.2% | Percent Effect [3]: 0.0374% | Percent Effect [4]: -13.6% | Percent Effect (Trypanosoma cruzi): -0.686% | Percent Effect [5]: 6.11% | Percent Effect [6]: 13.7% | Percent Effect (Homo sapiens): 29.5% | Percent Effect [7]: 5.71% | Percent Effect [8]: 0% | Percent Effect [9]: -17.5%

Cc1oc(-c2ccsc2)nc1CC(=O)NCCS(C)(=O)=O
Percent Effect [1]: -3.85% | Percent Effect [2]: 5.2% | Percent Effect [3]: 2.35% | Percent Effect [4]: 5.36% | Percent Effect (Trypanosoma cruzi): -2.26% | Percent Effect [5]: -4.14% | Percent Effect [6]: 9.48% | Percent Effect (Homo sapiens): 3.37% | Percent Effect [7]: -1.07% | Percent Effect [8]: 6.17% | Percent Effect [9]: -2.55%
